Test results reported in PubChem BioAssay (EPA / NIEHS).
Inconclusive results are not listed. Calls of active or inactive are those of the source. Rule for the calls, unless noted: active = hit-call score of the fitted dose curve at least 0.9, where 1 is the maximum; inconclusive = response in the unintended direction; inactive = score below 0.9.

Key:
[1] = read-out: Glyceraldehyde-3-phosphate dehydrogenase (Homo sapiens) (UniProt P04406); test: CLD_GAPDH_6hr: CellzDirect (CLD) Gene Expression Assay for Baseline Control (Glyceraldehyde 3-phosphate dehydrogenase) at 6 hours (AID 2283681);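 note: active means increased signal relative to DMSO vehicle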
Procedure, shortened: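 GAPDH baseline-control readout from qNPA (S1 nuclease digestion, probe hybridization, chemiluminescence) in lysates of cultured human hepatocytes harvested 6 h post-dosing. Chemicals tested at multiple concentrations versus 0.2% DMSO vehicle; microscopy-based cytotoxicity flagged yes/no.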

[2] = read-out: xenobiotic metabolism (CYP1A2), CYP1A2 (gene 1544); test: CLD_CYP1A2_24hr: CellzDirect (CLD) Gene Expression Assay for xenobiotic metabolism (CYP1A2) at 24 hours (AID 2283683)
Procedure, shortened: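 CYP1A2 mRNA induction measured by quantitative nuclease protection (chemiluminescent) in human primary hepatocytes 24 h after multi-concentration chemical dosing with daily fresh solutions. DMSO (0.2%) baseline; positive-direction fitting; morphology-based cytotoxicity noted.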

[3] = read-out: ABC Transporter (ABCB1), ABCB1 (gene 5243); test: CLD_ABCB1_24hr: CellzDirect (CLD) Gene Expression Assay for ABC Transporter (ABCB1) at 24 hours (AID 2283684);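 for AC50: potency for increase in ABCB1 mRNA relative to DMSO vehicle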
Procedure, shortened: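 ABCB1 mRNA induction versus 0.2% DMSO vehicle was read by qNPA chemiluminescence at 24 h. Cultured human hepatocytes from two donor preparations received daily fresh dosing, and phase-contrast cytotoxicity calls were annotated alongside the data.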

[4] = read-out: Broad substrate specificity ATP-binding cassette transporter ABCG2 (Homo sapiens) (UniProt Q9UNQ0); test: CLD_ABCG2_24hr: CellzDirect (CLD) Gene Expression Assay for ABC Transporter (ABCG2) at 24 hours (AID 2283685)
Procedure, shortened: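 ABCG2 mRNA induction, read as gain of chemiluminescent signal over 0.2% DMSO, was measured by quantitative nuclease protection at 24 h. Cultured human liver hepatocytes were given fresh dosing solutions of test chemicals at several concentrations each day.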

[5] = read-out: Cytochrome P450 2B6 (Homo sapiens) (UniProt P20813); test: CLD_CYP2B6_24hr: CellzDirect (CLD) Gene Expression Assay for xenobiotic metabolism (CYP2B6) at 24 hours (AID 2283686)
Procedure, shortened: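 qNPA chemiluminescent measurement of mRNA at 24 hours in human primary hepatocyte cultures from two donor preparations, with daily fresh dosing and 0.2% DMSO vehicle as baseline. Morphology-based cytotoxicity flagged yes/no.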

[6] = read-out: Cytochrome P450 2C9 (Homo sapiens) (UniProt P11712); test: CLD_CYP2C9_24hr: CellzDirect (CLD) Gene Expression Assay for xenobiotic metabolism (CYP2C9) at 24 hours (AID 2283688)
Procedure, shortened: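 Induction of CYP2C9 mRNA was quantified by quantitative nuclease protection assay (chemiluminescence), gain of signal versus 0.2% DMSO vehicle, 24 h after dosing. Human primary hepatocytes (two donors) received fresh chemical daily at multiple concentrations; morphology-based cytotoxicity flagged yes/no.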

[7] = read-out: Cytochrome P450 3A4 (Homo sapiens) (UniProt P08684); test: CLD_CYP3A4_24hr: CellzDirect (CLD) Gene Expression Assay for xenobiotic metabolism (CYP3A4) at 24 hours (AID 2283689)
Procedure, shortened: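 CYP3A4 mRNA induction read by quantitative nuclease protection (chemiluminescence) 24 hr after dosing. Cultured human hepatocytes (two donor preparations) treated daily, vehicle 0.2% DMSO; phase-contrast morphology annotates cytotoxicity.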

[8] = read-out: alkyl and aryl transferase (GSTA2), GSTA2 (gene 2939); test: CLD_GSTA2_24hr: CellzDirect (CLD) Gene Expression Assay for alkyl and aryl transferase (GSTA2) at 24 hours (AID 2283693)
Procedure, shortened: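 GSTA2 transcript levels were quantified by quantitative nuclease protection assay in primary human hepatocytes 24 h after daily dosing with fresh solutions at multiple concentrations; 0.2% DMSO vehicle as baseline, cytotoxicity flagged morphologically.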

[9] = read-out: Cytochrome P450 2C9 (Homo sapiens) (UniProt P11712); test: CLD_CYP2C9_48hr: CellzDirect (CLD) Gene Expression Assay for xenobiotic metabolism (CYP2C9) at 48 hours (AID 2283701; active = hit-call score of the fitted dose curve at least 0.9, where 1 is the maximum; inactive = score below 0.9)
Procedure, shortened: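 mRNA level measured by quantitative nuclease protection (S1 digestion, chemiluminescent detection) in lysates of human primary hepatocytes exposed 48 h with daily re-dosing. Induction fitted positively versus 0.2% DMSO; morphology-based cytotoxicity flagged yes/no.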

[10] = CLD_ACTIN_48hr: CellzDirect (CLD) Gene Expression Assay for Baseline Control (Actin) at 48 hours (AID 2283702)
Procedure, shortened: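 Background-control actin mRNA read by qNPA chemiluminescence at 48 h. Human hepatocyte cultures from two donors received fresh multi-concentration chemical doses daily for two days; 0.2% DMSO served as vehicle baseline.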

[11] = read-out: sulfotransferase (SULT2A), SULT2A1 (gene 6822); test: CLD_SULT2A_24hr: CellzDirect (CLD) Gene Expression Assay for sulfotransferase (SULT2A) at 24 hours (AID 2283694)
Procedure, shortened: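 mRNA is measured by qNPA: probe hybridisation, S1 nuclease digestion, chemiluminescence, in lysates from human primary hepatocytes harvested 24 h after daily dosing. Vehicle was 0.2% DMSO. Phase-contrast microscopy flagged cytotoxicity (yes/no).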

[12] = read-out: Cytochrome P450 3A4 (Homo sapiens) (UniProt P08684); test: CLD_CYP3A4_48hr: CellzDirect (CLD) Gene Expression Assay for xenobiotic metabolism (CYP3A4) at 48 hours (AID 2283698)
Procedure, shortened: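 CYP3A4 induction read by qNPA chemiluminescence after 48 h, with fresh dosing solutions on consecutive days, in cultured human hepatocytes (two donors). Vehicle 0.2% DMSO as baseline; microscopy-based cytotoxicity annotated yes/no alongside data.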

[13] = read-out: Cytochrome P450 2B6 (Homo sapiens) (UniProt P20813); test: CLD_CYP2B6_48hr: CellzDirect (CLD) Gene Expression Assay for xenobiotic metabolism (CYP2B6) at 48 hours (AID 2283699);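 note: actives raise transcript level above DMSO so potency reflects induction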
Procedure, shortened: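 CYP2B6 transcript induction, read by quantitative nuclease protection (S1 digestion, chemiluminescent detection) 48 h after dosing, is fitted upward against 0.2% DMSO. Cultured human liver primary cells, two donor preparations, received fresh chemical daily over multiple concentrations.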

[14] = read-out: HMG-CoA synthase (HMGCS2), HMGCS2 (gene 3158); test: CLD_HMGCS2_24hr: CellzDirect (CLD) Gene Expression Assay for HMG-CoA synthase (HMGCS2) at 24 hours (AID 2283691)
Procedure, shortened: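 qNPA with S1 nuclease digestion and chemiluminescent detection gave HMGCS2 transcript levels, fitted upward against 0.2% DMSO vehicle. Cultured human hepatocytes (two donors) received fresh compound daily and were harvested at 24 h; phase-contrast morphology flagged cytotoxicity.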

[15] = read-out: Glyceraldehyde-3-phosphate dehydrogenase (Homo sapiens) (UniProt P04406); test: CLD_GAPDH_24hr: CellzDirect (CLD) Gene Expression Assay for Baseline Control (Glyceraldehyde 3-phosphate dehydrogenase) at 24 hours (AID 2283692)
Procedure, shortened: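 GAPDH baseline-control readout: qNPA chemiluminescent mRNA signal in human primary hepatocytes harvested 24 h after daily dosing, normalised to 0.2% DMSO with positive fitting direction; cytotoxicity annotated by phase-contrast morphology.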

[16] = read-out: glucuronosyltransferase (UGT1A1), UGT1A1 (gene 54658); test: CLD_UGT1A1_24hr: CellzDirect (CLD) Gene Expression Assay for glucuronosyltransferase (UGT1A1) at 24 hours (AID 2283696)
Procedure, shortened: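 UGT1A1 transcript induction was measured by quantitative nuclease protection assay (chemiluminescence) in human hepatocyte cultures 24 h after daily fresh dosing, with 0.2% DMSO as vehicle and baseline.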

[17] = read-out: Cytochrome P450 2C19 (Homo sapiens) (UniProt P33261); test: CLD_CYP2C19_48hr: CellzDirect (CLD) Gene Expression Assay for xenobiotic metabolism (CYP2C19) at 48 hours (AID 2283700);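 note: fitted upward so actives raise CYP2C19 mRNA above the 0.2% DMSO vehicle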
Procedure, shortened: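 CYP2C19 mRNA induction read by chemiluminescent quantitative nuclease protection assay after 48 h, with fresh compound added daily for two days to cultured human liver hepatocytes. Activity fitted upward against 0.2% DMSO vehicle.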

[18] = read-out: ABC Transporter (ABCB1), ABCB1 (gene 5243); test: CLD_ABCB1_48hr: CellzDirect (CLD) Gene Expression Assay for ABC Transporter (ABCB1) at 48 hours (AID 2283695)
Procedure, shortened: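 ABCB1 mRNA was measured by quantitative nuclease protection assay (chemiluminescence) 48 h after dosing. Human hepatocyte cultures from two separate donors received fresh dosing solutions daily for two days, with 0.2% DMSO as vehicle. Positive-direction fit against DMSO.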

Measured: AC50

Chain of Cytochrome P450 2C19 (Homo sapiens) (P33261 whole entry, looked up): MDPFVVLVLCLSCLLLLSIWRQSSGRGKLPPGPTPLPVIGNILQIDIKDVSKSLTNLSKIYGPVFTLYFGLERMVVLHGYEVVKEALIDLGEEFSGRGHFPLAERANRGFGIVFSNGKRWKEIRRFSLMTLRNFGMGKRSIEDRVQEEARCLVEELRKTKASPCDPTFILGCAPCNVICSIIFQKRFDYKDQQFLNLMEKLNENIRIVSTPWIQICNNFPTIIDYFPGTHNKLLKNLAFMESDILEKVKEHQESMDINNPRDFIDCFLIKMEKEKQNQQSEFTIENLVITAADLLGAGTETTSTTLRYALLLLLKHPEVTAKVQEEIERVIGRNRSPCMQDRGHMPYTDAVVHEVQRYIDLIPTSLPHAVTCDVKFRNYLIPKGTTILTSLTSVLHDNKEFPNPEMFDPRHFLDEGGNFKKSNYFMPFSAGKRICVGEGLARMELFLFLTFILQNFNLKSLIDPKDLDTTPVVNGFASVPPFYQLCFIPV
Chain of Broad substrate specificity ATP-binding cassette transporter ABCG2 (Homo sapiens) (Q9UNQ0 whole entry, looked up): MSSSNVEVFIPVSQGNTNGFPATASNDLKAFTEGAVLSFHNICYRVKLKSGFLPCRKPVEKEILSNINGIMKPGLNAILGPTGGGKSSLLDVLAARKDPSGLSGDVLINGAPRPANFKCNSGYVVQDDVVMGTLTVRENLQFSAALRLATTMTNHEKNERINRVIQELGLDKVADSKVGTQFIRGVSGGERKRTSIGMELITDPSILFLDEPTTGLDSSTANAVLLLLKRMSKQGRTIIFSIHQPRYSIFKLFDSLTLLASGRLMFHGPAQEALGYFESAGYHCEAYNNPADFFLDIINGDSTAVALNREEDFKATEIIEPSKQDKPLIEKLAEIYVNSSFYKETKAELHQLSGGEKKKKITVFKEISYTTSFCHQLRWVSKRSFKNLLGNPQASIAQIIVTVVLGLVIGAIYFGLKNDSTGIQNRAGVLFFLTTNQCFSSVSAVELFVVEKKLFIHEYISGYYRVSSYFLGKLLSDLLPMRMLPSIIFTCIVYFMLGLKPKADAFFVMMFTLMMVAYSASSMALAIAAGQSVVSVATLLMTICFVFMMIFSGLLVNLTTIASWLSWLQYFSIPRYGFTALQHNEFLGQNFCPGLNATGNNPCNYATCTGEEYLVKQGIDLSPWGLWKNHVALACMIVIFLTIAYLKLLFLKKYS
Chain of Cytochrome P450 3A4 (Homo sapiens) (P08684 whole entry, looked up): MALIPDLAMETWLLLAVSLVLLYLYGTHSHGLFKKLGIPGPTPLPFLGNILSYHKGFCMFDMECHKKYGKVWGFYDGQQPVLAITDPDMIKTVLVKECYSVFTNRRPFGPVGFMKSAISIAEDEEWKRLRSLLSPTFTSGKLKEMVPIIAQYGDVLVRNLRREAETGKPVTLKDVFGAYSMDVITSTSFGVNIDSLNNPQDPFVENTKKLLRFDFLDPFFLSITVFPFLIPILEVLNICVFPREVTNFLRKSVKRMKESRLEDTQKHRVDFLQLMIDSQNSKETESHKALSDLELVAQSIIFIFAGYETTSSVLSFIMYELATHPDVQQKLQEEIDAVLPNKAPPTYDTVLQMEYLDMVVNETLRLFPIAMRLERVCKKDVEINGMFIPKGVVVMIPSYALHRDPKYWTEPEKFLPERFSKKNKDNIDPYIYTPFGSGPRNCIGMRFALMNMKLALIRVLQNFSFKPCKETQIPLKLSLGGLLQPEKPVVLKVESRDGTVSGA
Chain of Glyceraldehyde-3-phosphate dehydrogenase (Homo sapiens) (P04406 whole entry, looked up): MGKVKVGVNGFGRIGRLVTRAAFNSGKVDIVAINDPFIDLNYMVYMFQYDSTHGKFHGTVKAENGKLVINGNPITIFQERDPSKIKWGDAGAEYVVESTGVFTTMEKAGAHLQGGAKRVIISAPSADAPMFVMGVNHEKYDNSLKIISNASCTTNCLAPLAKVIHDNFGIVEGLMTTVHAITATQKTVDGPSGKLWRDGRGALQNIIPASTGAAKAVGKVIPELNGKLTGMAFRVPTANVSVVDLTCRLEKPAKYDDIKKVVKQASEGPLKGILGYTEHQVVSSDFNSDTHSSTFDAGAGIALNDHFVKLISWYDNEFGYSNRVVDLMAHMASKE

Clc1cccc(C(Cl)(Cl)Cl)n1
inactive: [1] | [2] | [3] | [4] | [6] | [7] | [8] | [9] | [10]
active: [5] 0.325 µM

COCC(C)N(C(=O)CCl)c1c(C)csc1C (configuration not stated)
inactive: [1] | [3] | [4] | [6] | [8] | [11]

OC(c1ccc(Cl)cc1)(c1ccc(Cl)cc1)C(Cl)(Cl)Cl
inactive: [1] | [2] | [4] | [6] | [9]
active: [5] 4.08 µM | [7] 4.09 µM | [12] 11 µM | [13] 4.47 µM

CCOP(=O)(OCC)Oc1nc(Cl)c(Cl)cc1Cl
active: [5] 0.405 µM | [7] 3.97 µM
inactive: [1] | [4] | [6] | [14] | [15] | [8] | [16] | [9]

COC(=O)NS(=O)(=O)c1ccc(N)cc1
inactive: [2] | [3] | [7] | [14] | [8] | [12] | [17] | [9] | [10]

CCCCC(O)(Cn1cncn1)c1ccc(Cl)cc1Cl (configuration not stated)
active: [3] 31.9 µM | [5] 1.9 µM | [7] 1.13 µM
inactive: [4] | [9] | [10]

CC(C)Nc1nc(Cl)nc(NC(C)C)n1
active: [7] 6.2 µM | [13] 3.11 µM
inactive: [3] | [6] | [15]

CC1(C)C(C(=O)OC(C#N)c2cccc(Oc3ccccc3)c2)C1(C)C (configuration not stated)
active: [7] 13 µM | [12] 20 µM
inactive: [3] | [4] | [6] | [14] | [8] | [17] | [9]

CC1(C)C(C=C(Cl)Cl)C1C(=O)OC(C#N)c1cccc(Oc2ccccc2)c1 (configuration not stated)
inactive: [3] | [4] | [6] | [8] | [18] | [17] | [9]
active: [16] 6.01 µM

COCc1cnc(C2=NC(C)(C(C)C)C(=O)N2)c(C(=O)O)c1 (configuration not stated)
inactive: [1] | [4] | [6] | [7] | [14] | [8] | [13]

O=C(Nc1ccccc1-c1ccc(Cl)cc1)c1cccnc1Cl
active: [13] 1.89 µM
inactive: [3] | [10]

COC(=O)c1c(C(F)F)nc(C(F)(F)F)c(C2=NCCS2)c1CC(C)C
active: [2] 9.96 µM | [13] 0.378 µM
inactive: [3] | [4] | [6] | [7] | [17] | [9]

Clc1nc(Cl)nc(Nc2ccccc2Cl)n1
inactive: [1] | [3] | [7] | [15] | [8] | [18] | [17] | [10]

CNC(=O)N(C)c1nnc(C(C)(C)C)s1
inactive: [2] | [5] | [7] | [8] | [17] | [10]

CCOc1nc(F)cc2nc(S(=O)(=O)Nc3c(Cl)cccc3Cl)nn12
active: [5] 6.27 µM | [7] 2.93 µM
inactive: [2] | [3] | [4] | [6] | [14] | [15] | [16] | [17] | [9]

CCCN(CC)CC1COC2(CCC(C(C)(C)C)CC2)O1 (configuration not stated)
active: [2] 0.583 µM | [7] 4.82 µM | [14] 0.0742 µM
inactive: [3] | [4] | [15] | [8] | [13] | [17] | [9]

CCCCC(C#N)(Cn1cncn1)c1ccc(Cl)cc1 (configuration not stated)
inactive: [3] | [4] | [8] | [11] | [9]
active: [5] 9.62 µM | [7] 9.54 µM | [13] 4.45 µM

CCOP(=S)(OCC)Oc1nc(Cl)n(C(C)C)n1
inactive: [3] | [4] | [6] | [8] | [9]
active: [2] 0.975 µM | [5] 0.383 µM | [7] 0.677 µM | [13] 0.427 µM
